Each compound was assayed against Glucose transporter (Leishmania mexicana) (UniProt O61059) (assay: ST_JUDE_LEISH: Cytotoxicity at 2uM final concentration against transgenic Leishmania Mexicana promastigotes LmGT2 that are glucose transport deficient and complemented with the L. Mexicana glucose transporter 2. Activity is measured by DNA content using SYBR green in vitro).
Type: functional

SMILES	inhibition [%]
CC(C)[C@H](NC(=O)c1ccc(O)c(-c2ccc(Cl)c(Cl)c2)c1)C(=O)NCCN1CCCC1	0.36
COC(=O)CCCCOc1c(OC)cc(Cc2cnc(N)nc2N)cc1OC	7.7
CCCOc1ccc(-c2nonc2NC(=O)c2cccc(OC)c2)cc1OCCC	10.5
CS(=O)(=O)NCCCNCc1ccc(-c2cccc(-c3nc4cc(F)ccc4[nH]3)c2)cc1	-0.29
CCN(C1CCCCC1)S(=O)(=O)c1ccc(OC)c(N2CCN(C(=O)C(Cl)(Cl)Cl)CC2)c1	-0.47
NCCNc1ccc([N+](=O)[O-])cc1C(=O)Nc1cccc(Cl)c1	2.22
CCC(=O)OC(CCN(CC)CC)(c1ccccc1)c1ccccc1	1.58
CN(C)CCOc1ccc2nc(-c3cccc(OCc4ccccc4)c3)[nH]c2c1C#N	1.74
Fc1ccc2nc(Nc3nc(-c4ccccn4)cs3)sc2c1	0.2
Cc1ccc(-c2cc(C(=O)Nc3ccc(S(=O)(=O)N4CC(C)OC(C)C4)cc3)[nH]n2)c(O)c1 (stereo unspecified)	3.48
CCC(C)NS(=O)(=O)c1ccc2nc(Nc3ccc(C)cc3)n(C3CCCCC3)c2c1 (stereo unspecified)	3.35
CN1CCN(CC(=O)Nc2ccc(-c3csc(-c4nc5ccccc5[nH]4)c3)cc2)CC1	-2.28
CN1CCC(C(=O)Nc2cccc(-c3ccc(-c4nc5cc(C(F)(F)F)ccc5[nH]4)s3)c2)CC1	6.1
CC(C)N1CCN(C(CN2CCN(CCCOc3cccc(-c4ccccc4)c3)CC2)c2ccc(F)cc2)CC1 (stereo unspecified)	0.81
Cc1cccc(NC(c2cccs2)c2c(NC(=O)c3ccccc3)sc(C)c2C)n1 (stereo unspecified)	2.13
COc1ccccc1C1CCN(C2CCC(NC(=O)/C=C/c3ccc4c(c3)OC(F)(F)O4)CC2)CC1 (stereo unspecified)	1.28
N#Cc1ccc2c(c1)CN(CCC1CCC(NC(=O)c3cc4ccccc4cc3N)CC1)CC2 (stereo unspecified)	3.13
CC1CN(c2ccc(C(=O)NCC3CC3)cc2NC(=O)OCc2ccccc2)CC(C)O1 (stereo unspecified)	-0.78
COc1ccc(-c2nc(NC(=O)COc3ccc(C(C)=O)cc3)sc2C)cc1	2.69
COc1ccc2c(=O)ccn(CCN3CCC(NCc4ccc5c(n4)NC(=O)CS5)CC3)c2c1	3.24
COc1ccc2c(N/N=C/c3cccc([N+](=O)[O-])c3)ccnc2c1	-0.29
Cc1ccc(F)c(OCC2CCCN(c3ccc(C(=O)NC4CC4)cn3)C2)c1 (stereo unspecified)	2.18
CCCCCCCN1CC[C@@H](CCCc2ccnc3ccc(OCC4CCCNC4)cc23)[C@@H](CC)C1 (stereo partly specified)	1.43
CN(C)C(=O)c1ccc(CN(Cc2cccc(OC(C)(C)C)c2)Cc2ccc3c(c2)OCCO3)cc1	1
CCCCN(CCCC)CC(O)c1cc(-c2ccc(Cl)cc2)nc2c(Cl)cc(Cl)cc12 (stereo unspecified)	4.19
CCCCCNC(=N)c1ccc(OCCCCCOc2ccc(C(=N)NCCCCC)cc2)cc1	5.15
